Screening data (PubChem)
TDP1 block – qHTS Assay for Inhibitors of Tyrosyl-DNA Phosphodiesterase (TDP1) | Tyrosyl-DNA phosphodiesterase 1 (Homo sapiens), Q9NUW8 | AID 485290, 2010 | Potency, µM (titrated, usually from 130 µM), inactives show at the highest dose activity change, negative = inhibition, hits mostly inhibitors | recombinant TDP1, AlphaScreen DNA substrate cleavage | 350,000 tested, 0.28% active; note: potency is the fitted concentration of half-maximal effect; % is set by controls: 0 for no effect and ±100 for the full control effect; nearly all actives have a fitted effect of over 40% in size
Target sequence (Q9NUW8 whole entry, looked up): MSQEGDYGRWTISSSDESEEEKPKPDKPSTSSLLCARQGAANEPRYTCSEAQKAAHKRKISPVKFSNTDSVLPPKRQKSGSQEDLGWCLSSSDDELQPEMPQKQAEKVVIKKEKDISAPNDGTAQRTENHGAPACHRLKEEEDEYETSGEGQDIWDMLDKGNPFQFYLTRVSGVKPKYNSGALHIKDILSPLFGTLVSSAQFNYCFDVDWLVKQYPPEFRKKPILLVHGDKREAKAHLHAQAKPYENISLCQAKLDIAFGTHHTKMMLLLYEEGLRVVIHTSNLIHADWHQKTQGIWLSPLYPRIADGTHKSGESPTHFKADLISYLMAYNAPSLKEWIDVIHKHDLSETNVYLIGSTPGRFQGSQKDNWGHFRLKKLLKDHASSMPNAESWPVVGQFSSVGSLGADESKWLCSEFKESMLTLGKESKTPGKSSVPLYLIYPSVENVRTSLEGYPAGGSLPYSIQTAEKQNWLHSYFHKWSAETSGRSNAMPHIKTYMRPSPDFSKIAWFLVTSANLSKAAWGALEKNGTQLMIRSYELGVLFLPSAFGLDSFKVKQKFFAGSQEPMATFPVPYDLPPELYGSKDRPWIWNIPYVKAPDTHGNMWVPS
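Compounds were preincubated with Tdp1 (1 nM final) for 15 min at room temperature before substrate (15 nM final) started a 5 min reaction; beads (10 ug/ml final) were then added for 10 min before AlphaScreen detection.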
DT40 TDP1 no CPT – qHTS for Inhibitors of human tyrosyl-DNA phosphodiesterase 1 (TDP1): qHTS in cells in absence of CPT; DT40 Tdp1-/- hTDP1 cells, no CPT, ATP luminescence, 48 h; Potency, µM (highest dose often 46.2 µM), for inactives: at the top dose activity change, negative = growth inhibition, usual class: inhibitors; 420,000 tested, 15% active; AID 686978, 2013; note: potency is the fitted concentration of half-maximal effect; % is set by controls: 0 for no effect and ±100 for the full control effect; nearly all actives have a fitted effect of over 55% in size
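DT40 Tdp1-/-;hTDP1 cells, no CPT (DMSO vehicle only), 400 cells/well; compounds pin-transferred; ≥48 hr, 37 °C; CellTiter-Glo 30 min RT dark, luminescence read.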
miR-21 reporter – qHTS Assay for Modulators of miRNAs and/orActivators of miR-21. HeLa miR-21 FLuc reporter, luciferase, 48 h. Potency, µM (top dose mostly 38.3 µM), for the others: at the highest dose activity change, positive = activation, hits mostly activators. 340,000 tested, under 10 active. AID 2288, 2010;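 note: % of control where 0% means no effect; miR-21 action dims this reporter so a rising signal means less miR-21 action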
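HeLa cells stably expressing CMV-driven firefly luciferase with a downstream miR-21 binding sequence, endogenously expressing miR-21, were treated with titrations (up to about 40uM final) for 48 hours at 37 degree Celsius. Luciferase luminescence was read after lysis.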
TDP1 cell CPT – qHTS for Inhibitors of human tyrosyl-DNA phosphodiesterase 1 (TDP1): qHTS in cells in presence of CPT; chicken DT40 Tdp1-/-;hTDP1 cells + 20 nM CPT, ATP luminescence, 48 h; Potency, µM (doses to about 46.2 µM), for the others: at the top dose activity change, negative = growth inhibition, usual class: inhibitors; 420,000 tested, 12% active; AID 686979, 2013; note: potency is the fitted concentration of half-maximal effect; % is set by controls: 0 for no effect and ±100 for the full control effect; nearly all actives have a fitted effect of over 55% in size
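Cell growth measured by CellTiter-Glo luminescence after a minimum 48 h, 37 C compound exposure with 20 nM CPT in Tdp1-knockout DT40 cells stably expressing hTDP1, seeded 400/well; qHTS titration format.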
uPA surface inh – qHTS for Inhibitors of Cell Surface uPA Generation; 330,000 tested, 0.31% active; Potency, µM (series often up to 38.3 µM), for the others: top-dose activity change, negative = inhibition, hits mostly inhibitors; cell surface uPA generation assay, qHTS; active = well fitted inhibition curve with a large enough effect; inconclusive = small, poorly fitted or top-dose-only effect; inactive = no such curve, though single readings can be large or run the other way; tested in mouse RAW 264.7 cells; note: potency is the fitted concentration of half-maximal effect; % is set by controls: 0 for no effect and ±100 for the full control effect; nearly all actives have a fitted effect of over 55% in size
The depositor's hits bear a star; ? = inconclusive; nt = no result given; ! = a repeat was not active; [ ] = another dose, or the depositor's remark. Hits are enriched below; roughly 16% of the tested compounds scored in any of these assays. Unless noted, calls come from the whole dose curve; as a rule, active = well fitted curve in the direction sought with a large enough effect; inconclusive = small, poorly fitted or top-dose-only effect, or another doubt; inactive = no such curve, though single readings can be large; an effect the other way counts as inactive or inconclusive.

SMILES	TDP1 block	DT40 TDP1 no CPT	miR-21 reporter	TDP1 cell CPT	uPA surface inh
Cc1cc(-n2c(C)cc(C(=O)CSc3nnnn3-c3ccccc3)c2C)no1	0.0%	?	3.6%	?	0.0%
COc1ccc(/C=C2\SC(=O)N(CCC(=O)N3CCCCC3CCO)C2=O)cc1 (stereo not drawn)	3.2%	20.6µM*	-1.8%	?	-4.4%
COC(=O)c1ccc(CSc2nc3ccccc3c(=O)n2-c2ccc(OC)c(OC)c2)o1	-2.1%	?	-4.6%	16.4µM*	8.8%
COc1cccc(C#Cc2c(C=O)n(C)c3ccccc23)c1	17.8µM*	16.4µM*	nt	16.4µM*	14.5%
C[C@@H]1CC=C[C@H]2[C@H]1C(=O)N(Cc1ccccc1)[C@H]2c1ccc(F)c(Br)c1	1.2%	nt	?	nt	nt
Cc1cc(Cl)cc(C)c1OCCOCCNCc1ccccc1	nt	?	-0.5%	23.1µM*	-2.8%
CCOC(=O)C1=C(C)NC(C)=C(C(=O)OC)C1c1cccc([N+](=O)[O-])c1 (stereo not drawn)	2.7%	15µM*!	0.0%	11.9µM*!	2.3%
O=C(Nc1ccc([N+](=O)[O-])cc1)Nc1cnccn1	0.6%	16.4µM*	-0.4%	?	-15.3%
Fc1ccc(-c2cc(C(F)(F)F)nc(-n3cncn3)n2)cc1	0.0%	-23.9%	-15.5%	?	nt
CCCn1c2ccccc2c2nnc(SCCN3CCOCC3)nc21	4.8%	?	-2.9%	?	-5.9%
COc1ccc(C(CC(=O)O)N2Cc3ccccc3C2=O)cc1 (stereo not drawn)	nt	20.7%	-1.8%	-6.8%	4.9%
Cn1c(=O)c(=O)n(C)c2cc(S(=O)(=O)NCc3ccc(Cl)cc3)ccc21	0.0%	?	-3.2%	16.4µM*	-19.2%
COc1ccccc1CN1CCN(C(=O)c2cccc3ccccc23)CC1	nt	?	nt	-11.2%	11.3%
COc1ccc(/C=N/Nc2nc(C)cc(-c3ccccc3)n2)cc1OC	6.6%	?	4.3%	-123.8%	-2.1%
C=CCNc1nc(C(=O)OCC(=O)c2cccc(Br)c2)cs1	?	-10.7%	nt	-10.2%	5.5%
COc1cc(C2Nc3cccc4cccc(c34)N2)cc(OC)c1OC(C)=O	0.0%	23.1µM*	-0.1%	?	16.2%
CC(C)c1onc(C(=O)N2CCN(C(c3ccccc3)c3ccccc3)CC2)c1[N+](=O)[O-]	2.6%	?	4.0%	?	3.16µM*
CCOC(=O)c1ccc(CNc2ncnc3nc[nH]c23)cc1	2.9%	11.2µM*	nt	3.98µM*	nt
CCOc1ccccc1NC(=O)c1nc(SC(C)C)ncc1Cl	2.3%	18.4µM*	5.7%	?	nt
COc1ccc(-n2c(C)cc(C(=O)CCl)c2C)cc1	5.8%	1.84µM*	29.5%	1.46µM*	?
O=C1C2C3c4ccccc4C(c4ccccc43)C2c2nc3ccccc3n21 (stereo not drawn)	2.4%	4.11µM*	-4.4%	4.11µM*	-0.1%
COc1cccc(/C=N/NC(=O)c2c(-c3ccccc3)noc2C)c1O	4.8%	4.61µM*	16.1%	4.11µM*	-8.3%
CCOC(=O)C1CCCN(C(=O)c2ccccc2SCCOC)C1 (stereo not drawn)	4.4%	-3.5%	-0.7%	-9.7%	-3.9%
O=C(Cc1ccc(F)cc1)NCCc1csc(-c2cccc(F)c2)n1	-0.6%	?	-10.2%	?	nt
Nc1cc(S(=O)(=O)Nc2cc(Cl)ccc2Cl)ccc1N1CCOCC1	-4.2%	?	4.6%	?	-1.1%
SMILES	TDP1 block	DT40 TDP1 no CPT	miR-21 reporter	TDP1 cell CPT	uPA surface inh
COc1ccccc1N1C(=O)c2cccc3c(Cl)ccc(c23)C1=O	nt	13µM*	3.0%	?	-1.9%
CCOC(=O)C1CCCN(C2=NC(=O)/C(=C/c3ccc(O)c(OC)c3)S2)C1 (stereo not drawn)	nt	?	-9.7%	?	?
Cc1ccc(S(=O)(=O)Nc2ccccc2N=Cc2ccc([N+](=O)[O-])cc2[N+](=O)[O-])cc1	nt	18.4µM*	nt	25.9µM*	-3.2%
COc1ccc(-n2c(C)cc(C(=O)CN3C(=O)c4ccccc4C3=O)c2C)cc1	-2.6%	?	-29.0%	-10.7%	-14.8%
CCc1cccc2c(C(=O)Cn3nnc(-c4ccc(OC)c(OC)c4)n3)c[nH]c12	0.7%	?	-3.3%	?	1.6%
CC1CC(C)CN(C(=O)COC(=O)c2ccc3c(c2)OCCO3)C1 (stereo not drawn)	1.1%	?	nt	-2.9%	3.3%
O=C(CCc1ccccn1)NC1CCCc2c1cnn2-c1ccc(F)cc1F (stereo not drawn)	5.1%	?	2.2%	-25.2%	4.8%
O=C1CCC(=O)N1CNc1ccccn1	4.1%	?	-5.2%	4.3%	6.3%
COc1cccc(CC(=O)Nc2ccc3nc(C)sc3c2)c1	-8.1%	13µM*	-38.7%	?	4.6%
CC(C)NC(=S)N/N=C/c1c[nH]c2ccccc12	5.6%	3.66µM*	-46.1%	4.61µM*	0.0%
CCOC(=O)c1ccccc1NC(=O)CSc1ncc2c(n1)-c1ccccc1N(CC)S2(=O)=O	0.0%	16.4µM*	-0.4%	?	nt
Cc1cc(Cl)cc(C)c1OCCNCc1ccccc1	nt	20.6µM*	-1.5%	?	1.8%
c1ccc(N2CCN(c3ncnc4scc(-c5cccs5)c34)CC2)cc1	3.4%	?	0.0%	?	nt
Cc1ccc(Nc2c3c(nc4nncn24)CCC3)cc1	7.0%	-27.3%	-19.4%	-8.0%	nt
CCOC(=O)c1cccc(NC(=O)CC(c2ccc(F)cc2)N2Cc3ccccc3C2=O)c1 (stereo not drawn)	-2.8%	25.9µM*	0.6%	?	nt
O=C(CCN1C(=O)/C(=C/c2ccccc2Cl)SC1=S)NN1CCOCC1	-2.3%	?	0.6%	?	-6.4%
COc1ccc(CN2CCC(Cc3ccccc3)CC2)cc1OC	nt	?	2.0%	?	?
CS(=O)(=O)c1ccc(Cl)c(NC(=O)COC(=O)c2cccc(C#N)c2)c1	8.1%	-1.4%	-0.5%	7.9%	2.2%
O=c1ccn(C2CCCO2)c(=O)[nH]1 (stereo not drawn)	nt	14.6µM*	nt	-28.8%	1.4%
